The values that follow come from PubChem BioAssay.

Activity calls are given as the source filed them.

One test addresses Albumin (Bos taurus) (UniProt P02769). Nature of the test: compounds binding labelled BSA control protein – biochemical, small-molecule microarray, Alexa647 label, 635/667 nm fluorescence, artefact control for SMM control protein annotation, profiling panel (AID 1118).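 Further: score merges 667 nm emission intensity and signal-to-noise per printed compound spot.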 Particulars: BSA-A647 binding, fluorescence 635 nm, higher = more signal.
A short description of test [1]: probe aXIP binding to arrayed compounds – biochemical, NeuroSMM set, 635/667 nm fluorescence, primary screen (AID 1119).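 Further: probe is the protein aXip251-270 applied at 1 µg/mL to compound-printed slides; binding of probe to printed compounds measured as 667 nm fluorescence plus signal to noise.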 Particulars: small-molecule microarray, higher = more signal, called active from +8 up or from −8 down.
A short description of test [2]: probe aNOTCH3 binding on compound microarray – biochemical, small-molecule microarray, 635/667 nm fluorescence, primary screen (AID 1120).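 Further: probe is a biotin-tagged antibody raised against NOTCH3 rather than NOTCH3 protein; score merges spot fluorescence near 667 nm with spot signal to noise.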 The following applies: higher = more signal.
The nature of test [3]: probe aNOTCH2 binding on compound microarray – biochemical, small-molecule microarray, 635/667 nm fluorescence, primary screen (AID 1121).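 Further: score merges feature fluorescence read at 667 nm with its signal to noise.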 The following applies: higher = more signal.
Test [4] has as its target Carbonic anhydrase 2 (Homo sapiens) (UniProt P00918). Nature of the test: compounds binding carbonic anhydrase 2 – biochemical, small-molecule microarray, Alexa647-labelled CAII, profiling panel (AID 1122). The following applies: CAII-A647 binding fluorescence, higher = more signal.
The nature of test [5]: COS7 lysate on small-molecule microarray, probe aHis, 635 nm (AID 1123).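 Further: z-score combines 667nm fluorescence intensity with signal-to-noise per printed compound spot.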 The following applies: COS7 cell lysate, fluorescence, higher = more signal.
Test [6] in a line: probe aLAP1 signal on lysate-treated microarray – cell lysate, small-molecule microarray, COS7 lysate, primary screen (AID 1124).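 Further: lysate comes from COS7 cells expressing LAP1 and is applied at 0.3 µg/mL; score merges spot fluorescence near 667 nm with signal-to-noise over triplicate slides.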 Particulars: probe aLAP1, fluorescence, higher = more signal.
The next test deals with Sam68 (KHDRBS1). Nature of the test: compounds binding KHDRBS1 protein – biochemical, small-molecule microarray, 635 nm fluorescence, primary screen (AID 1125).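 Further: score merges 667 nm channel intensity with signal to noise over triplicate slides.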 The following applies: higher = more signal.
Test [7] relates to Chordin-like protein 2 (CHRDL2). Nature of the test: compounds binding chordin-like 2 – biochemical, small-molecule microarray, 635 nm fluorescence, primary screen (AID 1126).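 Further: printed compound slides probed with Chrdl2 protein at 4 µg/mL for 1 h at 4 C; score merges 667 nm emission intensity with signal to noise over three replicate slides.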 The following applies: fluorescence 635 nm, higher = more signal.
Test [8] deals with Concanavalin-A (Canavalia ensiformis) (UniProt P02866). Nature of the test: compounds binding concanavalin A lectin – biochemical, small-molecule microarray, Alexa647 label, 635 nm, artefact control for SMM control protein annotation, primary screen (AID 1127).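 Further: z combines 667 nm emission intensity with signal-to-noise across three replicate slides.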 The following applies: ConA-A647 binding fluorescence, higher = more signal.
Concanavalin-A (Canavalia ensiformis), sequence (P02866 whole entry, looked up): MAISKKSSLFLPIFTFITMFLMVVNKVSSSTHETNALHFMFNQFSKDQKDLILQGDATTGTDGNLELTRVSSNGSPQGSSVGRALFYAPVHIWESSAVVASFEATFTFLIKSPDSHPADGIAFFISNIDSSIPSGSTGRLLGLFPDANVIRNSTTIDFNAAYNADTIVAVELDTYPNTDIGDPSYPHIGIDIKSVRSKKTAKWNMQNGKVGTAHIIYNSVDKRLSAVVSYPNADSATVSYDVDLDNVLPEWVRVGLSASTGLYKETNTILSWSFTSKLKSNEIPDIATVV
A short description of test [9]: compounds binding Alexa647 anti-His antibody – biochemical, small-molecule microarray, 635 nm fluorescence, artefact control for SMM control protein annotation, primary screen (AID 1128).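 Further: score merges feature fluorescence with signal-to-noise for each printed compound spot.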 The following applies: higher = more signal.
Test [10] deals with Human papillomavirus type 1a E7 protein (residues 1-88). Nature of the test: HPV1a E7 small-molecule binders, primary screen, biochemical, small-molecule microarray, residues 1-88, 635 nm (AID 1129). Particulars: small-molecule microarray binding, fluorescence 635 nm; higher = more signal.
For test [11], the target named is Focal adhesion kinase 1 (Homo sapiens) (UniProt Q05397). Nature of the test: PTK2 protein binding on printed compound slides – biochemical, small-molecule microarray, 635/667 nm fluorescence, BSA, DTT, primary screen (AID 1130).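 Further: composite of spot emission at 667 nm and signal to noise over triplicate slides.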 Particulars: 635 nm fluorescence, higher = more signal.
Focal adhesion kinase 1 (Homo sapiens), sequence (Q05397 whole entry, looked up): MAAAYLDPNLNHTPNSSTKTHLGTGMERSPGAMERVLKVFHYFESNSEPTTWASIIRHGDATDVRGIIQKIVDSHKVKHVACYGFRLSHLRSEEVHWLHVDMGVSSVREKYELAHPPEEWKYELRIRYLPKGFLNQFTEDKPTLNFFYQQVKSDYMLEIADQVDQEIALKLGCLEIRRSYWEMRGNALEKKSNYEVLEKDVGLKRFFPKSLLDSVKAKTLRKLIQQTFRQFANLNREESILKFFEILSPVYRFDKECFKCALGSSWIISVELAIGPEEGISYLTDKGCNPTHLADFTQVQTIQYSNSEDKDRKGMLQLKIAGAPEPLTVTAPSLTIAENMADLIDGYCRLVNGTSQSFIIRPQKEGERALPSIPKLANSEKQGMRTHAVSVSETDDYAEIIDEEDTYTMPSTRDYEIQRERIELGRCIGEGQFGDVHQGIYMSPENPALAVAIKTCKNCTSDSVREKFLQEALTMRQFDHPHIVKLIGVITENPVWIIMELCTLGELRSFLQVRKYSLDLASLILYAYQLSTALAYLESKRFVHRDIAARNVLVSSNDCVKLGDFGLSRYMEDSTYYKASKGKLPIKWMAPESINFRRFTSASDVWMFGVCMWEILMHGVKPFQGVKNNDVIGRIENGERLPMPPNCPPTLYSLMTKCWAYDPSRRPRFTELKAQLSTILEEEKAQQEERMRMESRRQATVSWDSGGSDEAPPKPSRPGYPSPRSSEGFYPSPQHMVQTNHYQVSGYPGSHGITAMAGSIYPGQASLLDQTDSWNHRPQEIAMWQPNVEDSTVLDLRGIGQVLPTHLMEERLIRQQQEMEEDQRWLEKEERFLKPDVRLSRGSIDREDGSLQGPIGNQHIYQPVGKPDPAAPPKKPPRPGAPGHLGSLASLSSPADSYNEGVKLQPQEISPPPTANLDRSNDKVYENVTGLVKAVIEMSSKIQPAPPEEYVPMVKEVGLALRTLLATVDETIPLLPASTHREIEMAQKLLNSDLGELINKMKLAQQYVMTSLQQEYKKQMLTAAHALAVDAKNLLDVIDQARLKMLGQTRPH
Test [12] deals with Fibrinogen (Alexa647-labelled). Nature of the test: Alexa647-fibrinogen binding to printed small molecules – biochemical, small-molecule microarray, 635/667 nm fluorescence, artefact control for SMM control-protein annotation, profiling panel (AID 1131).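 Further: z-score merges 667 nm fluorescence with per-spot signal-to-noise over triplicate slides.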 The following applies: fibrinogen-A647 binding fluorescence, higher = more signal.
In test [13] the target is Follistatin (Homo sapiens) (UniProt P19883). Nature of the test: FST protein binding to printed compounds – biochemical, small-molecule microarray, 635/667 nm fluorescence, primary screen (AID 1132). The following applies: 635 nm fluorescence, higher = more signal.
Follistatin (Homo sapiens), sequence (P19883 whole entry, looked up): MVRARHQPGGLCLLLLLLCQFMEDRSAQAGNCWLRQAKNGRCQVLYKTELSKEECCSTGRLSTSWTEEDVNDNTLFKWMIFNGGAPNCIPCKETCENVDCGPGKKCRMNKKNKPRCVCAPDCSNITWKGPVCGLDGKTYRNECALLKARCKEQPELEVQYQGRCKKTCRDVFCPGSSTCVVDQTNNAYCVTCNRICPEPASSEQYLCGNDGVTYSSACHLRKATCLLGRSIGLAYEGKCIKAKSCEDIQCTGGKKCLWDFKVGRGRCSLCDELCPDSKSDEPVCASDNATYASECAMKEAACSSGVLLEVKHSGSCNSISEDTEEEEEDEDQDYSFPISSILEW
The target of test [14] is Fibroblast growth factor 2 (Homo sapiens) (UniProt P09038). Nature of the test: basic fibroblast growth factor binding to printed compounds – biochemical, small-molecule microarray, 635/667 nm fluorescence, primary screen (AID 1133). The following applies: FGF2, fluorescence 635/667, higher = more signal.
Fibroblast growth factor 2 (Homo sapiens), sequence (P09038 whole entry, looked up): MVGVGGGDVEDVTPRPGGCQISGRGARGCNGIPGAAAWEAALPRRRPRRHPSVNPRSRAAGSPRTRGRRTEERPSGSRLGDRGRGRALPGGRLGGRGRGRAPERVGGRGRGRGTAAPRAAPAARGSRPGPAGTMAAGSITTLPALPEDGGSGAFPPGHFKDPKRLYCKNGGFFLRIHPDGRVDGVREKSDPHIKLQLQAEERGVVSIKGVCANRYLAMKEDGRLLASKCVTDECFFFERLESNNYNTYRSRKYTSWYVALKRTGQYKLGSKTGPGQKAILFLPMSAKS
The nature of test [15]: JC-1 mitochondrial potential readout, lung cancer cells – cell-based, A549, JC-1 fluorescence, basal, 24 h, 100 nL, profiling panel (AID 1138).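 Further: A549 lung adenocarcinoma cells under basal conditions with no added stimulus; test concentration not given here.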 Particulars: higher = more signal.
A further test deals with Lefty1. Nature of the test: Lefty1 protein binding to printed compounds – biochemical, small-molecule microarray, 635/667 nm fluorescence, primary screen (AID 1139). The following applies: fluorescence 635/667, higher = more signal.
In test [16] the test system is wheat germ agglutinin (Triticum aestivum), Alexa647-labelled. Nature of the test: Alexa647-WGA lectin binding to printed small molecules – biochemical, small-molecule microarray, 635/667 nm fluorescence, artefact control for SMM control-protein annotation, profiling panel (AID 1140).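 Further: score merges 667 nm feature emission with signal to noise over triplicate slides.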 The following applies: WGA-A647 binding, 635 nm fluorescence, higher = more signal.
Test [17] has as its target Luciferin 4-monooxygenase (Photinus pyralis) (UniProt P08659). Nature of the test: inhibition of purified Photinus pyralis luciferase – biochemical, luminescence, purified enzyme, 2006 set, primary screen (AID 1141).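 Further: cell-free assay with purified firefly luciferase at 100 ng per well in PBS; test concentration not given here.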 The following applies: purified firefly luciferase, SteadyGlo luminescence, 30 min; higher = more signal, called active from +8 up or from −8 down.

Albumin (Bos taurus), sequence (P02769 whole entry, looked up): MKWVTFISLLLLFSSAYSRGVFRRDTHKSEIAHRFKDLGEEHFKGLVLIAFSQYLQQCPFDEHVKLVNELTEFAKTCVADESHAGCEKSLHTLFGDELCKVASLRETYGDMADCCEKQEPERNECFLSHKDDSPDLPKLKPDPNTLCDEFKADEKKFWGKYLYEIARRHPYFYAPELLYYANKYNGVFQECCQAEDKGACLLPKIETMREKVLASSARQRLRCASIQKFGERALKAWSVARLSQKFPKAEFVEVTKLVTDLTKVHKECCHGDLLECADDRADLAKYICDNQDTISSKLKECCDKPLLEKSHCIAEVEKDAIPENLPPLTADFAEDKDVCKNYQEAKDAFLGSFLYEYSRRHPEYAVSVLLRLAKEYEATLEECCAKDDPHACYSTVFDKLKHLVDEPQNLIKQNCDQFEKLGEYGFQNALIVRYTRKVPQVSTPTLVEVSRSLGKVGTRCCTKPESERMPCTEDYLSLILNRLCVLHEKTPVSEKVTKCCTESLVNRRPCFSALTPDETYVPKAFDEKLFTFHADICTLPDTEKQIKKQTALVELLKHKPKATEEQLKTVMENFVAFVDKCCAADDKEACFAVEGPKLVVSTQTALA
Luciferin 4-monooxygenase (Photinus pyralis), sequence (P08659 whole entry, looked up): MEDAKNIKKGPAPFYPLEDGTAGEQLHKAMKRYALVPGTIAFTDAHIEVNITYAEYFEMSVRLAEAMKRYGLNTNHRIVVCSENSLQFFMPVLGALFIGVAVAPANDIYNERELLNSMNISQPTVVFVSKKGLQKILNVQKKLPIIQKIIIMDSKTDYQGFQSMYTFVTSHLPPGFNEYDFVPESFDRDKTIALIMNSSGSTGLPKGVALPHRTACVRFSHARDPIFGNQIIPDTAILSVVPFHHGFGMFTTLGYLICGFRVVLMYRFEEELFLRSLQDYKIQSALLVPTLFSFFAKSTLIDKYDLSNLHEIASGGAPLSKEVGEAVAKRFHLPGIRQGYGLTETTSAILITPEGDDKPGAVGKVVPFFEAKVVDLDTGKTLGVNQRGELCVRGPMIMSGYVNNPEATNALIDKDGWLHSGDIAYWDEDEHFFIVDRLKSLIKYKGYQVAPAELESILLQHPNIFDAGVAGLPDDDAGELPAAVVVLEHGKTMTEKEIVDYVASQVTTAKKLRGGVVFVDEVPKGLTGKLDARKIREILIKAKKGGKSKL

Take `COc1ccc(O[C@H]2C=C[C@@H](c3ccccc3)O[C@@H]2COC(=O)CCC(C)=NOC[C@@H](O)COCc2ccco2)cc1`: the composite z-score was 0.214 with Albumin (Bos taurus); -0.919 in test [2]; -0.271 in test [3]; -0.888 in test [4]; -1.8 in test [5]; -0.875 in test [6]. The composite z-score was -0.875 with Sam68 (KHDRBS1); -3.04 in [7]; -2.57 in test [8]; 0.614 in test [9]; -0.99 in [10]; -0.814 in test [11]. In addition, the composite z-score in test [12] was -3.44; in [13], -2.77; in [14] it was -2.63; in the test on Lefty1, -1.58; in test [16], -0.674. The composite Z-score in test [1] was -0.22 (inactive). Further, the z-score was -0.424 in [15] and -0.49 (inactive) in test [17].

Take `COc1ccc(O[C@H]2C=C[C@@H](C#Cc3ccccc3)O[C@@H]2CO)cc1`: the composite z-score with Albumin (Bos taurus) is 0.271; in test [2] it was -0.0932; in test [3] it was 0.113; in test [4], 0.314; in test [5] it was 0.962; in test [6], 0.0803. The composite z-score is -0.006 in the test on Sam68 (KHDRBS1); 0.176 in test [7]; 0.869 in [8]; -0.0687 in test [9]; 0.071 in test [10]; 0.0306 in [11]. The composite z-score in test [12] amounted to 0.744; in test [13], 0.365; in [14], 0.0738; with Lefty1 it was 0.71; in [16], 0.48. For the same molecule, the composite Z-score in [1] was 0.446 (inactive). The z-score in test [15] is 0.511; in test [17], -1.67 (inactive).

`CCOC(=O)[C@H](CC(C)C)NC(=O)CCC1CC(OC(=O)NCCc2ccc(F)cc2)CC2(CCCC(COC(=O)NCc3cccc(C(F)(F)F)c3)O2)O1` (stereo not given in full): the composite z-score with Albumin (Bos taurus) was 0.386; in test [2], -0.0003; in [3], -0.117; in [4] it was 0.475; in test [5] it was 0.953; in test [6] it was -0.0042. The composite z-score stood at 1.21 in the test on Sam68 (KHDRBS1); 0.273 in test [7]; 0.542 in test [8]; 0.167 in test [9]; 1.15 in [10]; 0.155 in test [11]. For the same molecule, the composite z-score in test [12] was determined as 0.619; in test [13], 0.579; in test [14], 0.987; in the test with Lefty1, 0.549; in test [16], 0.296. Moreover, the composite Z-score in test [1] is 1.35 (inactive). Further, the figures for the z-score in [15] and in test [17] were -0.208 and 0.507 (inactive), respectively.

`CO[C@@H](C1CCCCC1)[C@@H](C)[C@H](OCc1cccc(Br)c1)[C@@H](C)CO`: the composite z-score with Albumin (Bos taurus) is -0.0658; in test [2], -0.207; in test [3], -0.209; in test [4] it was -0.17; in [5], -0.111; in test [6], -0.0972. Also, the composite z-score in the test with Sam68 (KHDRBS1) was -0.0221; in test [7], 0.908; in test [8], -0.153; in [9] it was -0.833; in test [10], -0.0434; in [11] it was -0.299. The composite z-score in [12] is -0.106; in [13], 0.265; in test [14] it was 0.286; with Lefty1 it was 0.407; in test [16], -0.181. For the same molecule, the composite Z-score in [1] is -0.188 (inactive). The z-score was -0.72 in [15] and 0.158 (inactive) in [17].

In the case of `CC(C)=NOC(C)CN1CCCc2nc(C)c(C)cc21` (stereo not given), the composite z-score with Albumin (Bos taurus) came out at 0.297; in test [2], 0.0482; in [3], 0.0037; in [4], 0.449; in test [5], 1.31; in test [6], 1.37. The composite z-score with Sam68 (KHDRBS1) was 0.669; in test [7] it was 0.74; in test [8] it was 0.788; in [9] it was -0.0115; in [10] it was 0.964; in [11], 0.232. Further, the composite z-score in [12] came to 0.484; in test [13], 0.724; in [14] it was 0.753; with Lefty1, 0.947; in [16], 0.323. In addition, the composite Z-score in test [1] is 0.672 (inactive). In addition, the z-score was 0.354 in [15] and 0.57 (inactive) in test [17].

`COC(=O)[C@@H]1CC[C@H](C)[C@@H](c2ccc(Br)cc2)N1`: the composite z-score in the test with Albumin (Bos taurus) is -0.109; in test [2] it was 0.086; in [3] it was 0.0037; in test [4], 0.665; in test [5] it was 0.878; in [6], -0.243. Also, the composite z-score with Sam68 (KHDRBS1) was -1.39; in test [7] it was 0.322; in [8] it was -0.197; in test [9], 0.426; in test [10] it was -1.3; in [11] it was 1.38. Also, the composite z-score was 0.102 in test [12]; -0.291 in test [13]; -0.21 in test [14]; -0.04 with Lefty1; -0.197 in test [16]. Moreover, the composite Z-score in test [1] is 1.22 (inactive). The values for the z-score in test [15] and in test [17] were 0.0492 and -0.464 (inactive), respectively.

With `CC(=O)OC[C@H]1O[C@@H](ON=C(C)CCC(=O)OC[C@H]2O[C@H](C#Cc3ccccc3)C=C[C@@H]2Oc2ccc(C)cc2)[C@H](OC(C)=O)[C@@H](OC(C)=O)[C@@H]1OC(C)=O`, the composite z-score in the test with Albumin (Bos taurus) is 0.635; in test [2], 0.0493; in test [3], -0.0714; in test [4], 0.273; in test [5] it was 0.989; in [6], 0.0582. Besides, the composite z-score was found to be 1.3 in the test with Sam68 (KHDRBS1); 0.549 in [7]; 0.943 in [8]; 0.48 in test [9]; 0.843 in [10]; 0.108 in [11]. For the same molecule, the composite z-score in [12] worked out at 0.705; in test [13], 0.753; in test [14], 1.26; in the test on Lefty1, 0.648; in test [16] it was 0.307. For the same molecule, the composite Z-score in test [1] is -0.0164 (inactive). Further, the z-score in test [15] was 1.08; in test [17], -0.305 (inactive).

As for `CCN1C(=O)[C@H]2[C@H]3[C@H](O)[C@H](O)CC(=NOC[C@@H](O)[C@H]4O[C@@H]5OC(C)(C)O[C@@H]5[C@H]4O)[C@@H]3CC[C@H]2C1=O`, the composite z-score was 0.0226 in the test with Albumin (Bos taurus); -0.299 in test [2]; -0.0662 in test [3]; 0.343 in test [4]; 0.324 in test [5]; -0.203 in [6]. Besides, the composite z-score was -0.0334 in the test with Sam68 (KHDRBS1); -0.736 in test [7]; -0.406 in test [8]; -0.072 in [9]; -0.144 in test [10]; -0.212 in [11]. Moreover, the composite z-score in test [12] was -0.0432; in test [13], 0.387; in test [14] it was 0.383; in the test with Lefty1, 0.0533; in test [16] it was -0.0038. Also, the composite Z-score in test [1] is -0.485 (inactive). The values for the z-score in test [15] and in [17] were -0.548 and -0.819 (inactive), respectively.
